High-throughput results from PubChem BioAssay.
A selection: hits, their analogues and other compounds. The true share with any hit is near 1.3%.
TRPML1 blocker: human mucolipin-1 channel inhibition; Q9GZU1; TRPML1-inducible cells, Ca2+ dye fluorescence, FDSS; hits give low values; inhibition of EC80 agonist-evoked calcium signal; activity change, negative = inhibition, % (test concentration not listed); 390,000 compounds, 0.02% hits; AID 624415; in the data active = activity change below about -50%; inconclusive = between about -30% and that limit;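 also: stimulus is agonist 54-4 at its EC80 concentration; % is scaled to controls: 0 for no effect and ±100 for the full control effect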
Target sequence (Q9GZU1 whole entry, looked up): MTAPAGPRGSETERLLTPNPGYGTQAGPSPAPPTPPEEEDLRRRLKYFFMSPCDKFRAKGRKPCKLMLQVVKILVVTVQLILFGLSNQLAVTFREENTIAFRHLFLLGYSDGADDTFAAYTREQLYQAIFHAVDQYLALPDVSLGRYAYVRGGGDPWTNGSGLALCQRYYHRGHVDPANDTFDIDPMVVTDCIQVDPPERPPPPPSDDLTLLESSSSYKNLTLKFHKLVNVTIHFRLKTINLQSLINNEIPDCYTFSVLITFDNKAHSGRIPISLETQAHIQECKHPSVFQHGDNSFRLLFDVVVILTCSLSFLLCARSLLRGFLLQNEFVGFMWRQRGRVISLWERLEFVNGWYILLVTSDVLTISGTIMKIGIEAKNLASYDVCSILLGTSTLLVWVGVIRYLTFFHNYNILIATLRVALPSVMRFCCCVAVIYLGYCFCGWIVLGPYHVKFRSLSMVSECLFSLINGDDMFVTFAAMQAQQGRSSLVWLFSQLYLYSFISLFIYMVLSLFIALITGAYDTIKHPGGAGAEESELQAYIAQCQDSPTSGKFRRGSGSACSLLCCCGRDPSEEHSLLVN
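TRPML1-DL cells, Tet-induced overnight (~16 h, 37 °C) at 1,500 cells/well, were loaded with Ca8 no-wash dye plus quencher for 45-90 min at room temperature. Compounds were pinned during FDSS kinetic reading; agonist 54-4 at EC80 (4 uM final) then added.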
Glioma ERSR ind: induces the endoplasmic reticulum stress response in human glioma cells | Potency, µM, without a hit: at the top dose activation, most hits filed as activators | U87-MG GRP78 promoter luciferase reporter, 16 h | 420,000 compounds, 0.02% hits | AID 602332; also: potency is read from the fitted curve at half-maximal effect; series mostly up to about 76 µM; % of control where 0% means no effect; nearly all actives have a fitted effect of over 35% in size
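Stably transfected U87-MG glioma cells carrying a GRP78-based luciferase sensor; 16 h compound incubation. Luminescence end-point read 10 min after Bright-Glo addition at room temperature.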
Vif-APOBEC3G blk: blocks the Vif interaction with human APOBEC3G. Q9HC16. HeLa A3G-eYFP + Vif (tagged APOBEC3G with the HIV-1 protein that degrades it), YFP fluorescence, overnight. Potency, µM (highest dose often 46.1 µM), for inactives: top-dose activity, negative = active, most hits filed as inhibitors. 410,000 compounds, 0.076% hits. AID 602310; also: potency is read from the fitted curve at half-maximal effect; % is scaled to controls: 0 for no effect and ±100 for the full control effect; nearly all actives have a fitted effect of over 60% in size
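Read-out is eYFP fluorescence (Ex 488/Em 500-530) from Vif-expressing HeLa A3G-eYFP cells; more signal means A3G escaped Vif-mediated degradation. Cells plated overnight, compound pinned in, incubated overnight at 37 deg C.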
TRPML1 agonist: agonists of human TRPML1 channel | Q9GZU1 | AID 624414 | activation, % (no concentration beside the values) | TRPML1-expressing cells, Ca2+ dye fluorescence, FDSS | 410,000 compounds, 0.12% hits; in the data active = activation above about 50%; inconclusive = mostly about 30% to 49%; also: 0% is about no effect
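In this qHTS format, compounds were pin-transferred onto Ca8-dye-loaded TRPML1-DL cells induced with Tet overnight, and intracellular Ca2+ fluorescence was recorded kinetically for 110 s after a 10 s baseline. A subsequent 4uM final 54-4 (EC80) addition followed by a second 110 s read served as the antagonist phase.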
Vif-A3F inh: blocks the Vif interaction with APOBEC3F; HeLa A3F-eYFP + Vif (tagged APOBEC3F with the HIV-1 protein that degrades it), YFP fluorescence increase; Potency, µM (titrated, usually from 46.1 µM), for inactives: at the highest dose activity, negative = active; 390,000 compounds, 0.2% hits; AID 602313; also: potency is read from the fitted curve at half-maximal effect; % of control where 0% means no effect; nearly all actives have a fitted effect of over 65% in size
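Fluorescence increase (Ex 488/Em 500-530) after overnight compound treatment at 37 deg C flags inhibition of Vif-driven A3F-eYFP loss in stable HeLa A3F-eYFP/Vif cells seeded overnight beforehand.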
12-LOX inh: ALOX12 (human) lipoxygenase inhibition; P18054; purified 12hLO, xylenol orange hydroperoxide absorbance; Potency, µM (top dose mostly 108 µM), without a hit: top-dose activity change, negative = inhibition, most hits filed as inhibitors; 580,000 compounds, 1.1% hits; also: potency is read from the fitted curve at half-maximal effect; % is scaled to controls: 0 for no effect and ±100 for the full control effect
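Hydroperoxide product was detected by ferrous iron/xylenol orange as the 573 to 405 nm absorbance ratio. Arachidonic acid at 40 uM (final) was turned over for 30 min at room temperature by 150 nM human 12hLO, pH 7.0 Hepes buffer, after 15 min compound preincubation.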
* = called active by the depositor; ? = inconclusive; . = no result given; [ ] = dose if it differs, or a comment. Unless noted, calls follow the shape of the dose curve; as a rule, active = well fitted curve in the direction sought with a large enough effect; inconclusive = small, poorly fitted or top-dose-only effect, or another doubt; inactive = no such curve, though single readings can be large; an effect the other way counts as inactive or inconclusive.

SMILES	TRPML1 blocker	Glioma ERSR ind	Vif-APOBEC3G blk	TRPML1 agonist	Vif-A3F inh	12-LOX inh
COc1cccc(-c2cncnc2-n2ccnc2)c1	.	3.7%	.	.	.	?
O=C(N/N=C/c1coc2ccc(Cl)cc2c1=O)c1cc(O)cc(O)c1	3.4	-5.2%	3.0%	-0.6	4.3%	44.7µM*
CCOc1ccc(NC(=O)Cn2c(=O)n(Cc3ccc(C(=O)NCc4ccc(C)cc4)cc3)c(=O)c3ccccc32)cc1	5.5	-2.1%	-0.9%	-0.2	10µM*	?
CCOC(=O)N1CCc2c(sc3c2C(=O)NC(c2ccccc2)N3)C1 (stereo not drawn)	-5.3	-4.2%	-22.4%	-1.2	0.4%	.
CC(=O)c1cc(O)c2ccccc2c1O	-0.2	?	?	1.0	?	1.58µM*
COc1ccc(N=Cc2c(O)n(-c3cccc(C)n3)c(=O)c3ccccc23)c(OC)c1	-13.8	1.8%	?	3.0	10µM*	-8.1%
O=C1NC(=S)S/C1=C\c1cc(Cl)ccc1Cl	-1.4	-0.7%	6.3%	0.1	-4.0%	7.94µM*
CCN(CC)CCNC(=O)c1ccc2c(c1)n(Cc1cccc(F)c1)c(=O)c1ccnn12	.	.	.	.	.	-12.0%
Cc1cc(C(=S)N2CCOCC2)c(C)n1-c1ccc(Cl)cc1	5.4	-3.3%	-6.0%	1.6	2.1%	20µM*
Cc1ccc(/C=C(/C#N)c2ccc(C(F)(F)F)cn2)cc1	.	.	.	.	.	-1.4%
COC(=O)c1ccc(C(=O)Nc2ccc(O)c(-c3nc4ccccc4o3)c2)cc1	.	.	.	.	.	31.3%
Cc1nc2ccc(NC(=O)c3cc(S(=O)(=O)N(C)c4ccccc4)ccc3Cl)cc2s1	6.7	-0.4%	-10.0%	-0.1	22.4µM*	-14.8%
CCc1ccc2nc(N(CCN(C)C)C(=O)c3ccc4ncsc4c3)sc2c1	-23.1	-1.7%	-2.1%	0.9	8.6%	35.5µM*
CCSc1nc2c([nH]1)c(=O)n(C)c(=S)n2C	-3.5	-4.8%	-4.3%	0.1	4.2%	10µM*
Cc1cc(SCC(=O)c2cccs2)nc2ccccc12	8.7	3.9%	?	5.1	11.2µM*	2.2%
CC(=O)Nc1ccc(N2C(=O)c3cccc4c(O)ccc(c34)C2=O)cc1	-5.8	-10.9%	-0.3%	71.9*	?	0.0%
O=C(CN1C(=O)S/C(=C\c2cc(Cl)c(O)c(Cl)c2)C1=O)Nc1ccccc1	19.4	5.3%	?	18.4	12.6µM*	-1.6%
O=C(c1ccsc1)N(CC1CCOC1)C1CC1 (stereo not drawn)	.	.	.	.	.	1.4%
O=C(CSc1nnc2ccc(-c3ccncc3)nn12)NC1CCCCC1	.	.	.	.	.	-50.5%
N#CCCn1cc(C(=O)CN2C(=O)C(=O)N(C3CCCC3)C2=O)c2ccccc21	-4.1	-5.2%	-0.1%	2.3	?	?
O=C(COc1ccc(F)cc1Br)Nc1ccccc1N1CCOCC1	-9.6	-3.4%	-3.4%	70.9*	7.1%	?
Cc1ccc2oc(-c3cccc(NC(=O)c4ccc(C#N)cc4F)c3)nc2c1	.	.	.	.	.	42.2%
O=C(O)Cn1ccc2cc(OCC3CCN(C(=O)COc4ccccc4)CC3)cnc21	.	.	.	.	.	9.2%[176 µM]
O/N=C1\CCC\C1=C/c1ccco1	-12.5	0.2%	0.4%	0.7	-0.2%	?
CC(C)(C)c1ccc(-c2cc(C[C@H]3CNCC[C@H]3CC(=O)N3CCOCC3)no2)cc1	.	.	.	.	.	1.2%[176 µM]
SMILES	TRPML1 blocker	Glioma ERSR ind	Vif-APOBEC3G blk	TRPML1 agonist	Vif-A3F inh	12-LOX inh
COc1ccc(C(C(=O)NCc2ccccc2)n2c(=O)c(-c3ccco3)nc3ccccc32)cc1 (stereo not drawn)	.	.	.	.	.	39.8µM*
COC(=O)c1ccc(Cl)cc1NC(=O)N1CC=C(c2c[nH]c3ccccc23)CC1	0.5	-2.9%	?	3.8	22.4µM*	?
COc1ccc(CNc2nc3ccccc3nc2NS(=O)(=O)c2cccc(C)c2)cc1	.	.	.	.	.	-7.7%
CCNC(=O)c1cc(-c2ccc(OC)cc2OC)nc2ccccc12	.	.	.	.	.	8.91µM*
CN(CCO)c1ccc(C=NNc2ccc([N+](=O)[O-])cc2S(=O)(=O)Nc2ccccc2C(=O)O)cc1	?	-0.8%	-28.2%	3.4	?	39.8µM*
COc1ccc(NC(=O)N[C@@H]2C=C[C@@H](c3c(C)nn(-c4ccc(C(C)C)cc4)c3C)C2)cc1	.	.	.	.	.	0.8%
O=[N+]([O-])c1cc(O)c2ncccc2c1	-9.5	-0.6%	11.2µM*	0.3	-3.5%	?
C[N+]1(CC(=O)OC2CCCCCCCCCCC2)CCCC1	?	-7.6%	-0.7%	-0.5	-14.9%	44.7µM*
CC1=C(C(=O)OCc2ccc3c(c2)OCO3)C(c2ccc(Cl)cc2Cl)CC(=O)N1 (stereo not drawn)	.	.	.	.	.	-13.3%
